Screens (PubChem)
A selection: hits, their analogues and other compounds. The true share with any hit is near 12%.
PI5P4K alpha inh – blocks human PI5P4K alpha kinase activity | P48426 | PI5P4Kalpha enzyme, ADP-Glo luminescence, 60 min; active compounds read low | max response, % | actives 1.2% (n = 330,000); active = max response of -50% or lower; inconclusive = between -30% and -50%; inactive = -30% or higher; note: value at the top dose of about 77 µM; % is set by controls: 0 for no effect and ±100 for the full control effect
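Human PI5P4Kalpha with substrate in 0.038 M HEPES pH 7.4, 0.28 mM EGTA, 0.1% CHAPS, 5% DMSO; reaction started with 5 microM ATP (final), 60 min at room temperature. ADP formed read by ADP-Glo luminescence.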
BAZ2B block – BAZ2B (human) inhibition; Q9UIF8; AlphaScreen BAZ2B-H3K14Ac peptide displacement; Potency, µM (top dose mostly 114 µM), without a hit: at the highest dose activity change, negative = inhibition, most hits filed as inhibitors; actives 4.4% (n = 360,000); AID 504333; note: potency is the fitted concentration of half-maximal effect; % is set by controls: 0 for no effect and ±100 for the full control effect; nearly all actives have a fitted effect of over 60% in size
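Compounds, titrated to a top concentration of 110 uM, were incubated 30 min at room temperature with preformed BAZ2B/acetyl-K14 H3 peptide complex (50 nM each). Proximity signal was measured by AlphaScreen after 20 min with beads.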
HP1b binding inh – blocks HP1-beta chromodomain binding to methylated histone tails; AlphaScreen HP1-beta / biotin-H3K9me3 peptide binding; Potency, µM (titrated, usually from 114 µM), without a hit: at the top dose activity change, negative = inhibition, hits mostly inhibitors; actives 0.56% (n = 390,000); note: potency is the fitted concentration of half-maximal effect; nearly all actives have a fitted effect of over 70% in size
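Compound inhibition of the preformed complex between 50 nM HP1-beta and 50 nM biotinylated H3K9me3 peptide was read by AlphaScreen. Buffer was PBS pH 7.4 with 0.01% Tween-20. Incubations ran 30 min at room temperature, with 10 ug/mL donor/acceptor beads.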
PLK1 PBD inh – inhibitors of human PLK1 polo-box domain binding | P53350 | Plk1 PBD binding of FITC phosphopeptide, fluorescence polarization | Potency, µM, without a hit: max response, negative = inhibition, usual class: inhibitors | actives 2.8% (n = 360,000); note: potency is the fitted concentration of half-maximal effect; series mostly up to about 57 µM; % is set by controls: 0 for no effect and ±100 for the full control effect; nearly all actives have a fitted effect of over 65% in size
JMJD2A Tudor – JMJD2A Tudor domain (human) inhibition; AlphaScreen JMJD2A-Tudor / H3K4me3 peptide binding; Potency, µM (series often up to 114 µM), for the others: at the highest dose activity change, negative = inhibition, usual class: inhibitors; actives 4.4% (n = 390,000); note: potency is the fitted concentration of half-maximal effect; % is set by controls: 0 for no effect and ±100 for the full control effect; nearly all actives have a fitted effect of over 50% in size
Target sequence (O75164 whole entry, looked up, the tested form may be a part): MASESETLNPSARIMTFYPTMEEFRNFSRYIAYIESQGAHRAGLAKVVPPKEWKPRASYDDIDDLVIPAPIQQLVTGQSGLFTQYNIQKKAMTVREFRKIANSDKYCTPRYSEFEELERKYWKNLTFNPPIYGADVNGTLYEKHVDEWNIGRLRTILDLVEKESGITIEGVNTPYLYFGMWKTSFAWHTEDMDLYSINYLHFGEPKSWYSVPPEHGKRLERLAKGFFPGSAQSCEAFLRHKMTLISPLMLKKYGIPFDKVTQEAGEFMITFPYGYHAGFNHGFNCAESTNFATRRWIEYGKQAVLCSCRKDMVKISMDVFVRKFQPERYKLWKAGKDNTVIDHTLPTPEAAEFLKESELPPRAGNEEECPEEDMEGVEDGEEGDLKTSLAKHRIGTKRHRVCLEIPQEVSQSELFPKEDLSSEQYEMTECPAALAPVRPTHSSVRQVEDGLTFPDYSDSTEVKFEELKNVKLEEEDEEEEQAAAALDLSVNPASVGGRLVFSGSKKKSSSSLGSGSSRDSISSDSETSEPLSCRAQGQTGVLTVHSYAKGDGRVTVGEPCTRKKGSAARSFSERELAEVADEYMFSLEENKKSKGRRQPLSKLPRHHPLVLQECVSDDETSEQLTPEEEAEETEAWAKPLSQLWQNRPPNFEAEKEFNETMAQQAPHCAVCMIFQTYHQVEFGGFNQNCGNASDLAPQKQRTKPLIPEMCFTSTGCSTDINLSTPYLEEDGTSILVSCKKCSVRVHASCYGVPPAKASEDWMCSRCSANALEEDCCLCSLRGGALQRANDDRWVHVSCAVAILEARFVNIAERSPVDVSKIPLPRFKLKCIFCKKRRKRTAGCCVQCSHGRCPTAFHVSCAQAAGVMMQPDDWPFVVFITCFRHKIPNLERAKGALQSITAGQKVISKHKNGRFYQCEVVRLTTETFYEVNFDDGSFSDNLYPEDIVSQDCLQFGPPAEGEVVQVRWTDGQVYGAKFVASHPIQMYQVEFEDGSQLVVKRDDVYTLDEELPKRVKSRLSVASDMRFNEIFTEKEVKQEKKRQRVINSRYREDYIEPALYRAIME
G9a block – inhibitors of human histone lysine methyltransferase G9a | Potency, µM (titrated, usually from 102 µM), inactives show at the top dose activity, negative = inhibition, hits mostly inhibitors | actives 8.8% (n = 350,000) | Q96KQ7 | G9a H3K9 monomethylation, AlphaScreen, 2 h; note: potency is the fitted concentration of half-maximal effect; % is set by controls: 0 for no effect and ±100 for the full control effect; nearly all actives have a fitted effect of over 75% in size
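Enzyme 20 nM + cpd, 15 min RT; add b-H3K9 pep 500 nM / SAM 20 uM; 2 h RT; anti-H3K9me1 Ab 0.5 ug/mL + SA donor / anti-rabbit acceptor beads 20 ug/mL each, 10 min; AlphaScreen read.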
* = called active by the depositor; [ ] = dose if it differs, or a comment. Unless noted, calls come from the whole dose curve; as a rule, active = well fitted curve in the direction sought with a large enough effect; inconclusive = small, poorly fitted or top-dose-only effect, or another doubt; inactive = no such curve, though single readings can be large; an effect the other way counts as inactive or inconclusive.

What do the screens show for `CCC1=NN2C(=N)/C(=C\c3cccn3-c3ccc(C)c(C)c3)C(=O)N=C2S1`?
PI5P4K alpha inh: -18.9; BAZ2B block: -22.2%; HP1b binding inh: 14.3%; PLK1 PBD inh: inconclusive; JMJD2A Tudor: inconclusive; G9a block: -33.0%

What do the screens show for `COC(=O)c1cnc(N2CCN(c3ccc(OC)cc3)CC2)c2ccccc12`?
BAZ2B block: 22.4µM*; HP1b binding inh: -13.1%[57 µM]; JMJD2A Tudor: 25.1µM*; G9a block: 12.6µM*

How did NC(=O)C1CCN(c2oc(-c3cccs3)nc2S(=O)(=O)c2ccc(Cl)cc2)CC1 do in these assays?
PI5P4K alpha inh: 3.4; HP1b binding inh: -9.7%; PLK1 PBD inh: -5.1%; JMJD2A Tudor: inconclusive

How did CC(NCC(=O)NCCc1ccc(S(N)(=O)=O)cc1)c1ccc(F)cc1 (stereo not given) do in these assays?
PI5P4K alpha inh: 3.1; BAZ2B block: -24.4%; HP1b binding inh: 15.0%; PLK1 PBD inh: -15.7%; JMJD2A Tudor: 1.4%

How did C=CCOC(/C=C/c1ccccc1)C[Si](C)(C)C (stereo not given) do in these assays?
HP1b binding inh: -0.3%; JMJD2A Tudor: -17.9%

Results for COc1ccccc1N1CCN(C(=O)CCc2nnc3n(C)c(=O)c4sccc4n23)CC1 ?
BAZ2B block: -0.1%; HP1b binding inh: 34.1%; JMJD2A Tudor: -17.4%; G9a block: -23.5%[59 µM]

What do the screens show for `COc1ccccc1NS(=O)(=O)c1ccc(N/N=C/c2ccccc2OCC(=O)O)c([N+](=O)[O-])c1`?
PI5P4K alpha inh: -1.6; BAZ2B block: 39.8µM*; HP1b binding inh: inconclusive; PLK1 PBD inh: -28.8%; JMJD2A Tudor: 56.2µM*; G9a block: 20µM*

What do the screens show for `COc1ccc(NC(=O)c2ccco2)c([N+](=O)[O-])c1`?
PI5P4K alpha inh: 2.0; BAZ2B block: -38.7%; HP1b binding inh: -11.9%; PLK1 PBD inh: 2.8%; JMJD2A Tudor: -25.0%; G9a block: inconclusive

How did Cc1nn(Cc2ccccc2)c(Cl)c1/C=C1\NC(=S)NC1=O do in these assays?
PI5P4K alpha inh: -22.7; BAZ2B block: -24.3%; HP1b binding inh: 12.5%; PLK1 PBD inh: -6.3%; JMJD2A Tudor: -20.7%; G9a block: 39.8µM*

Results for CCCNC(=O)c1cc(C2CCCCN2C(=O)c2ccccc2)on1 (stereo not given) ?
PI5P4K alpha inh: -6.1; PLK1 PBD inh: -5.9%

Results for CC(C)(C)c1ccc(C(=O)Nc2ccccc2C(=O)OCc2cc(=O)n3ccsc3n2)cc1 ?
BAZ2B block: -6.6%; HP1b binding inh: 34.1%; JMJD2A Tudor: -9.6%; G9a block: 19.8%[59 µM]

How did COC(=O)/C=C1\S/C(=N/N=C/c2ccc(Cl)cc2)NC1=O do in these assays?
PI5P4K alpha inh: -5.0; BAZ2B block: inconclusive; HP1b binding inh: 1.8%; PLK1 PBD inh: 29.9µM*; JMJD2A Tudor: inconclusive

What do the screens show for `COc1ccc([S+](=O)([O-])N2CCN([S+](=O)([O-])c3ccc4c(c3)OCCO4)CC2)c(OC)c1`?
JMJD2A Tudor: -25.3%

Results for O=C(COC(=O)/C=C/c1ccc(F)cc1)NCc1ccc2c(c1)OCO2 ?
PI5P4K alpha inh: 0.3; HP1b binding inh: 19.6%; PLK1 PBD inh: -2.1%; JMJD2A Tudor: -2.8%

How did CN1C(=O)CC2(C=CC(=O)C=C2OC(=O)c2ccccc2)c2ccccc21 (stereo not given) do in these assays?
HP1b binding inh: 37.3%; JMJD2A Tudor: -18.6%

How did CC1CN2C(c3ccc(Cl)cc3)=CSC2=N1 (stereo not given) do in these assays?
PI5P4K alpha inh: 0.6; BAZ2B block: -4.7%; HP1b binding inh: 16.6%; PLK1 PBD inh: -25.8%; JMJD2A Tudor: -23.8%; G9a block: 44.7µM*

How did COc1ccccc1N1CC=C(c2cccc([N+](=O)[O-])c2)NC1=O do in these assays?
PI5P4K alpha inh: -8.1; BAZ2B block: -20.2%; HP1b binding inh: 35.1%; PLK1 PBD inh: -7.9%; JMJD2A Tudor: -13.7%; G9a block: 39.8µM*

Results for Cc1c(Cl)cccc1-c1ccc(CNc2ccc3[nH]c(=O)[nH]c3c2)o1 ?
BAZ2B block: -27.1%; HP1b binding inh: -2.8%; JMJD2A Tudor: -29.1%; G9a block: inconclusive

Results for COCCNC(=O)CNC(c1ccccc1)c1ccccc1 ?
BAZ2B block: 56.2µM*; G9a block: 44.7µM*

How did Cc1cccc(NC(=O)Cn2c(=O)nc(-c3ccccc3)c3ccccc32)c1C do in these assays?
BAZ2B block: -3.5%; HP1b binding inh: 45.4%; JMJD2A Tudor: -1.0%; G9a block: 0.9%[12.7 µM]

How did Nc1scc2c(C(=O)N/N=C/c3ccc(Cl)cc3)nn(-c3ccccc3)c(=O)c12 do in these assays?
BAZ2B block: inconclusive; HP1b binding inh: -23.5%; PLK1 PBD inh: inconclusive; JMJD2A Tudor: 44.7µM*; G9a block: inconclusive

Results for Oc1c(CN2CCOCC2)cc(COCc2ccccc2)c2cccnc12 ?
PI5P4K alpha inh: 0.3; BAZ2B block: 11.2µM*; HP1b binding inh: 5.9%; PLK1 PBD inh: 2.6%; JMJD2A Tudor: 25.1µM*; G9a block: inconclusive

How did CN(C)c1ccc(N=Nc2nc3ccccc3n2C)cc1 do in these assays?
PI5P4K alpha inh: -59.3*; BAZ2B block: 2.82µM*; HP1b binding inh: 14.1µM*; PLK1 PBD inh: 2.5%; JMJD2A Tudor: 10µM*; G9a block: inconclusive

Results for CCOC(=O)c1cnc2c(OC)cccc2c1N1CCN(c2ccccc2OC)CC1 ?
PI5P4K alpha inh: 0.0; BAZ2B block: inconclusive; HP1b binding inh: -23.7%; PLK1 PBD inh: -1.7%; JMJD2A Tudor: inconclusive; G9a block: inconclusive

How did Cn1c(N=Nc2ccccc2)nc2ccccc21 do in these assays?
PI5P4K alpha inh: -74.3*; BAZ2B block: 50.1µM*; HP1b binding inh: inconclusive; PLK1 PBD inh: 6.4%; JMJD2A Tudor: inconclusive; G9a block: inconclusive

What do the screens show for `CCOC(=O)c1c(NC(=O)c2ccco2)n(C2CCCCC2)c2nc3ccccc3nc12`?
BAZ2B block: 13.3%; HP1b binding inh: 54.3%; PLK1 PBD inh: -22.8%; JMJD2A Tudor: -14.5%; G9a block: 50.1µM*

What do the screens show for `N#C/C(=N\Nc1ccc(S(=O)(=O)N2CCCCCC2)cc1)C(N)=S`?
PI5P4K alpha inh: inconclusive; BAZ2B block: -38.1%; HP1b binding inh: inconclusive; PLK1 PBD inh: 15µM*; JMJD2A Tudor: inconclusive; G9a block: 2µM*
